Records with an inconclusive call do not appear. Entries that show only a call come without a potency. The source made the active and inactive calls. Unless noted, the call rests on the fitted dose curve; in most records, active means well fitted curve in the direction sought with a large enough effect; inconclusive means small, poorly fitted or top-dose-only effect, or another doubt; inactive means no such curve, though single readings can be large; an effect the other way counts as inactive or inconclusive.
Experiments:
[1] = test system: Zika virus NS2B-NS3 protease; assay: Primary screen GU AMC qHTS for Zika virus inhibitors (AID 1347154); further: nearly all actives have a fitted effect of over 70% in size
Method in brief: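 Unlinked Zika NS2B hydrophilic domain/NS3 protease domain noncovalent complex (25 nM final) in 10 mM Tris-HCl pH 8.0, 0.01% Tween 20, with AMC peptide substrate. Fluorescence (ex 340, em 450 nm) change over 15 min, room temperature; percent inhibition fitted to 4-parameter Hill equation.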

[2] = qHTS Assay for Lipid Storage Modulators (AID 1519; calls by dose curve); conditions: Drosophila S3 cells, BODIPY lipid droplet/cell ratio, laser cytometry, cells loaded with oleic acid
Method in brief: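 Cells seeded at 5,000 per well were treated with compounds over a concentration series and loaded with oleic acid (400 uM, as added). Lipid droplet fluorescence (488 nm excitation, 500-530 nm channel) was read by laser-scanning cytometry and normalized to 20 uM Triacsin C.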

Furin (Homo sapiens) = Furin (Homo sapiens) (UniProt P09958); assay: Furin counterscreen qHTS for Zika virus inhibitors (AID 1347149);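 further: purified recombinant full-length human furin enzyme at 5 nM; fluorescence gain from furin cutting a BOC-RVRR-AMC peptide substrate over 15 min; top concentration of the series differs between compounds; nearly all actives have a fitted effect of over 70% in size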
Furin (Homo sapiens), sequence (P09958 whole entry, looked up): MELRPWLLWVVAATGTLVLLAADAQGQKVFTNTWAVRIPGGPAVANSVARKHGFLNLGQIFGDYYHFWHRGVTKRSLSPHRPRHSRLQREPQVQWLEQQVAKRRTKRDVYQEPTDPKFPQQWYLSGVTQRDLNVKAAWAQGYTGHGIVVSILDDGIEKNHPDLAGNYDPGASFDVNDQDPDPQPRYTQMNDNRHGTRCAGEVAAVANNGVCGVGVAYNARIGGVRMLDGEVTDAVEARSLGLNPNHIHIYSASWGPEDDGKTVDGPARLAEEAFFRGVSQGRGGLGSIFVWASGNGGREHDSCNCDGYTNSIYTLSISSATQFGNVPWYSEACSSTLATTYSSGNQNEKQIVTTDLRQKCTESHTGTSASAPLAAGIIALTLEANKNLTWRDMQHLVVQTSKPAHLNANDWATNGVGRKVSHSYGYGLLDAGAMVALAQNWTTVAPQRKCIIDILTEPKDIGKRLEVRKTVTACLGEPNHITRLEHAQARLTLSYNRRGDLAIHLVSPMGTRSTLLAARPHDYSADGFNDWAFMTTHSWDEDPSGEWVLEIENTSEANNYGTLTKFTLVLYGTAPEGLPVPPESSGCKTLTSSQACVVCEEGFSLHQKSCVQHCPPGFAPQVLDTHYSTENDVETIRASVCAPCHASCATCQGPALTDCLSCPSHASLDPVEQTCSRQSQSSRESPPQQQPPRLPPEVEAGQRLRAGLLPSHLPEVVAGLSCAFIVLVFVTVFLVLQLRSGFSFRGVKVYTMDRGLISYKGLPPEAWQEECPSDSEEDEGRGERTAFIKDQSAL
Method in brief: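 Fluorogenic cleavage of BOC-RVRR-AMC (2 microM final, Km ~15 µM) was monitored (ex 340, em 450 nm) at 37C after 15 min RT preincubation of 5 nM furin with compounds in HEPES pH 7.0 buffer with CaCl2 and Triton X-100. Percent inhibition was fitted to a 4-parameter Hill curve.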

[3] = test system: Zika virus NS2B-NS3 protease (unlinked); assay: Optimization of GU AMC qHTS for Zika virus inhibitors: Unlinked NS2B-NS3 protease assay (AID 1347151); further: nearly all actives have a fitted effect of over 80% in size
Method in brief: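 Fluorescence gain (340/450 nm) over 15 min at room temperature, ~20% conversion, gave percent inhibition fitted to a 4-parameter Hill equation; enzyme was unlinked NS2B-NS3 (25 nM final), pH 8.0 Tris buffer.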

[4] = molecular target: Cytochrome P450 3A4 (Homo sapiens) (UniProt P08684); assay: qHTS Assay for Inhibitors and Substrates of Cytochrome P450 3A4 (AID 884); further: potency means the concentration at half of the fitted maximal effect; nearly all actives have a fitted effect of over 50% in size
Cytochrome P450 3A4 (Homo sapiens), sequence (P08684 whole entry, looked up): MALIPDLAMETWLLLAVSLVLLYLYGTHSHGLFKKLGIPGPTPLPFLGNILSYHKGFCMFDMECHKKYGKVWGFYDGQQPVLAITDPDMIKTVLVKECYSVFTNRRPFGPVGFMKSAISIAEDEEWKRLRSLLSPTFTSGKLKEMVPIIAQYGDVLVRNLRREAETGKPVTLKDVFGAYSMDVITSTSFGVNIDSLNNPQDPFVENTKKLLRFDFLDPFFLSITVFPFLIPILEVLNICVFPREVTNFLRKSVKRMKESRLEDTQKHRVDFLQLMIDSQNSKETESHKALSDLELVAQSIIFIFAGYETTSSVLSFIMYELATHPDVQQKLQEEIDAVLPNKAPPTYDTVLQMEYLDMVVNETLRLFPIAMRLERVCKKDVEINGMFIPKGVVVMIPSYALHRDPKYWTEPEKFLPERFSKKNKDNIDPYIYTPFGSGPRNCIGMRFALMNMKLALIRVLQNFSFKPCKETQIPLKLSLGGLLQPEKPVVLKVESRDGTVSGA
Method in brief: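 20 nM human CYP3A4 with 25 uM Luciferin-PPXE (at KM) in 200 mM KPO4, preincubated 10 min with compound; NADPH regeneration started a 60 min RT reaction. Luciferin detected by luminescence, normalized to 57 uM ketoconazole as full inhibition.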

[5] = molecular target: Cytochrome P450 3A4 (Homo sapiens) (UniProt P08684); assay: qHTS Assay for Activators of Cytochrome P450 3A4 (AID 885); further: nearly all actives have a fitted effect of over 65% in size
Method in brief: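 Steps: enzyme/substrate mix dispensed; compound added, 10 min RT; NADPH regeneration solution added, 60 min RT; luciferin detection buffer stops reaction; 20 min later luminescence measured.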

[6] = Confirmation and Secondary Assay for Modulators of Hemoglobin Beta Chain Splicing at IVS2 654 locus (AID 910);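 further: per-well total GFP intensity by laser scanning cytometry after 2-day treatment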
Method in brief: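 HeLa cells stably carrying EGFP interrupted by mutant beta-globin IVS2-654 intron (CMV-driven) were treated with compound for 2 days at 37C; corrected splicing was scored as total peak GFP intensity per well (488 nm excitation, 500-520 nm emission).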

[7] = Confirmation and Secondary Assay for Modulators of Hemoglobin Beta Chain Splicing at IVS2 705 locus (AID 930);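 further: HeLa cells stably expressing the EGFP-705 splicing reporter; GFP fluorescence per well restored by corrected splicing of the IVS2-705 intron in EGFP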
Method in brief: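 Per-well GFP, captured at 1 x 8 µm resolution with 488 nm excitation, served as the read-out for HeLa EGFP-705 cells incubated 2 days with test compound versus DMSO.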

[8] = molecular target: Ubiquitin carboxyl-terminal hydrolase 1 (Homo sapiens) (UniProt O94782); assay: Inhibitors of USP1/UAF1: Pilot qHTS (AID 504865); further: potency means the concentration at half of the fitted maximal effect; nearly all actives have a fitted effect of over 35% in size
Ubiquitin carboxyl-terminal hydrolase 1 (Homo sapiens), sequence (O94782 whole entry, looked up): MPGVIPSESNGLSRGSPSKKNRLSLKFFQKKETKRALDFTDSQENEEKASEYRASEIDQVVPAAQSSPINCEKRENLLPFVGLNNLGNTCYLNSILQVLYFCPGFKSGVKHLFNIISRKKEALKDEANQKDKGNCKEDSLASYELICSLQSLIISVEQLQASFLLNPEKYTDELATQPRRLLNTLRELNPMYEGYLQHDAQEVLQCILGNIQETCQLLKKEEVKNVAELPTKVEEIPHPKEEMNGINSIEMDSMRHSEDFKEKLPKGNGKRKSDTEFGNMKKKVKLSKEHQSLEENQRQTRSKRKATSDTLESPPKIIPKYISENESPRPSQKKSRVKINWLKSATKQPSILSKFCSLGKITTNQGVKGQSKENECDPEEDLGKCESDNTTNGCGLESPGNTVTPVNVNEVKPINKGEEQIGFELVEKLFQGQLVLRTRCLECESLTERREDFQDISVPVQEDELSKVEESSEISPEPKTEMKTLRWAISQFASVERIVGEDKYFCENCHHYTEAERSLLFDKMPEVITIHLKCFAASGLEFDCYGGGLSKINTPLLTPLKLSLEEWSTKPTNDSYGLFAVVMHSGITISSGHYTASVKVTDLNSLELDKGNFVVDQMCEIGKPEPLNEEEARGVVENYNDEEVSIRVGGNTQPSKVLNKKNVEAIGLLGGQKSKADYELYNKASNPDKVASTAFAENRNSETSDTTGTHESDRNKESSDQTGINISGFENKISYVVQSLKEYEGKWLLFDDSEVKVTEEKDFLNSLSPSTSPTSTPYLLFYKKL
Method in brief: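 Deubiquitinase activity followed as kinetic rhodamine fluorescence release from 150 nM Ub-Rho. 1 nM USP1/UAF1 with compound, after 15 min room-temperature preincubation, in HEPES pH 7.8 buffer containing TCEP, EDTA, BSA and Tween-20.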

[9] = test system: Zika virus NS2B-NS3 protease (unlinked complex); assay: Confirmatory screen GU AMC qHTS for Zika virus inhibitors (AID 1347153);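 further: enzyme at 25 nM with substrate at 10 µM below its Km of 18.3 µM; potency means the concentration at half of the fitted maximal effect; nearly all actives have a fitted effect of over 70% in size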
Method in brief: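 Fluorescence change (ex 340/em 450 nm) over 15 min, ~20% substrate conversion, normalized to no-inhibitor and no-enzyme controls, then Hill-fitted. Unlinked protease at 25 nM; AMC peptide 10 µM.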

[10] = Confirmatory screen NINDS Rhodamine qHTS for Zika virus inhibitors (AID 1347161); further: potency means the concentration at half of the fitted maximal effect; nearly all actives have a fitted effect of over 60% in size
Method in brief: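 In 10 mM Tris-HCl pH 8.0 containing 0.01% Tween 20, linked NS2B-NS3 protease (25 nM final) is exposed to test compounds for 15 min. Cleavage of 1.5 microM Rhodamine110 substrate is tracked by fluorescence over 15 min.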

[11] = test system: Zika virus NS2B-NS3 protease (linked); assay: 384 well plate NINDS AMC confirmatory qHTS for Zika virus inhibitors (AID 1347163); conditions: Recombinant NS2B-NS3 protease, Ac-VKTGKR-AMC fluorescence; further: potency means the concentration at half of the fitted maximal effect; nearly all actives have a fitted effect of over 50% in size
Method in brief: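 Linked NS2B-NS3 protease (final 5 nM, 30 nM or 60 nM) was preincubated with compounds (final up to 1 mM) for ~15 minutes. Ac-VKTGKR-AMC substrate (final 30 microM) then reacted for 25 minutes at room temperature in the dark. Fluorescence (ex 355/em 460 nm) was normalized to no-enzyme and no-inhibitor controls.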

[12] = HepG2 cells viability qHTS for Zika virus inhibitors (AID 1347168); further: potency means the concentration at half of the fitted maximal effect
Method in brief: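 Counter-screen for cytotoxicity of hits from NS2B-NS3 protease qHTS. Overnight-attached cells (2.5 x 10^5 cells/mL, DMEM/4% FBS) were dosed in titration, incubated 24 to 48 hours, then assayed by CellTiter Glo.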

[13] = Primary qHTS for small molecule stabilizers of the endoplasmic reticulum resident proteome: Secreted ER Calcium Modulated Protein (SERCaMP) assay (AID 1508630)
Method in brief: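 GLuc-SERCaMP-expressing SH-SY5Y cells, pretreated 16 h with compound, are challenged with thapsigargin to empty ER calcium stores; after 4 h, coelenterazine is added directly to the medium and luminescence is imaged.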

[14] = molecular target: Rap guanine nucleotide exchange factor 3 (Homo sapiens) (UniProt O95398); assay: Confirmatory qHTS for antagonist of cAMP-regulated guanine nucleotide exchange factor 3 (EPAC1) (AID 1645880); further: potency means the concentration at half of the fitted maximal effect; nearly all actives have a fitted effect of over 55% in size
Rap guanine nucleotide exchange factor 3 (Homo sapiens), sequence (O95398 whole entry, looked up): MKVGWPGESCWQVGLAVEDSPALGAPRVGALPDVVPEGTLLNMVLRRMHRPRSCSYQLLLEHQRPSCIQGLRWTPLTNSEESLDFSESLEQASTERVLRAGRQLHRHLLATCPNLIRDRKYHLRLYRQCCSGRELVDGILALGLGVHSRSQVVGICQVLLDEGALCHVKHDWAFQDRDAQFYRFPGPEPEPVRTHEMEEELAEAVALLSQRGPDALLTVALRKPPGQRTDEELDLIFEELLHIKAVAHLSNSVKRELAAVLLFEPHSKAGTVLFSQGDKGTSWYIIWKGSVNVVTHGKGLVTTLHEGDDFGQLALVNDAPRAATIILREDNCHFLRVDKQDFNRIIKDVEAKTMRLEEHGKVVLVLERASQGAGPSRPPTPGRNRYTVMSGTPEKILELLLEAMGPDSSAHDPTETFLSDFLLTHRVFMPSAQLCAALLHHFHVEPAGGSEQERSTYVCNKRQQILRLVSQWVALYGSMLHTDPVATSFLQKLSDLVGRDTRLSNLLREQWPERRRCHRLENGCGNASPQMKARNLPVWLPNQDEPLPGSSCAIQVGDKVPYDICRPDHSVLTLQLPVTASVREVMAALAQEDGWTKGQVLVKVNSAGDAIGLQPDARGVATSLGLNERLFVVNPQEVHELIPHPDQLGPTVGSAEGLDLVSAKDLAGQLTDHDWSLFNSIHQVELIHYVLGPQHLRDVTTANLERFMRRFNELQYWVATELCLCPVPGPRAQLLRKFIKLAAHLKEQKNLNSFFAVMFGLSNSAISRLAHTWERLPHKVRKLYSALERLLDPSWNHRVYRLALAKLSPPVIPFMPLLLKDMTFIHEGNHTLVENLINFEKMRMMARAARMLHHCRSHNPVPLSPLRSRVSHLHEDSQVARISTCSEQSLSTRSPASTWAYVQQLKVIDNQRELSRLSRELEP
Method in brief: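 Nucleotide exchange uses 100 nM EPAC1, 250 nM RAP1B-BODIPY-GDP and 50 uM GDP, with compounds in a concentration-titration series. After 5 min at room temperature, fluorescence (480 nm ex/540 nm em) is read every 5 min for 30 min. Data are normalized to control ATA and DMSO.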

[15] = molecular target: Rap guanine nucleotide exchange factor 3 (Homo sapiens) (UniProt O95398); assay: Confirmatory qHTS for agonist of cAMP-regulated guanine nucleotide exchange factor 3 (EPAC1) (AID 1645881);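 further: EPAC1 catalysed release of BODIPY-GDP from Rap1B seen as fluorescence loss; nearly all actives have a fitted effect of over 75% in size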
[16] = molecular target: Rap guanine nucleotide exchange factor 4 (Homo sapiens) (UniProt Q8WZA2); assay: Confirmatory qHTS for agonist of cAMP-regulated guanine nucleotide exchange factor 4 (EPAC2) (AID 1645884);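 further: nucleotide exchange releases bodipy-GDP from Rap1 and this lowers its fluorescence; nearly all actives have a fitted effect of over 65% in size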
Rap guanine nucleotide exchange factor 4 (Homo sapiens), sequence (Q8WZA2 whole entry, looked up): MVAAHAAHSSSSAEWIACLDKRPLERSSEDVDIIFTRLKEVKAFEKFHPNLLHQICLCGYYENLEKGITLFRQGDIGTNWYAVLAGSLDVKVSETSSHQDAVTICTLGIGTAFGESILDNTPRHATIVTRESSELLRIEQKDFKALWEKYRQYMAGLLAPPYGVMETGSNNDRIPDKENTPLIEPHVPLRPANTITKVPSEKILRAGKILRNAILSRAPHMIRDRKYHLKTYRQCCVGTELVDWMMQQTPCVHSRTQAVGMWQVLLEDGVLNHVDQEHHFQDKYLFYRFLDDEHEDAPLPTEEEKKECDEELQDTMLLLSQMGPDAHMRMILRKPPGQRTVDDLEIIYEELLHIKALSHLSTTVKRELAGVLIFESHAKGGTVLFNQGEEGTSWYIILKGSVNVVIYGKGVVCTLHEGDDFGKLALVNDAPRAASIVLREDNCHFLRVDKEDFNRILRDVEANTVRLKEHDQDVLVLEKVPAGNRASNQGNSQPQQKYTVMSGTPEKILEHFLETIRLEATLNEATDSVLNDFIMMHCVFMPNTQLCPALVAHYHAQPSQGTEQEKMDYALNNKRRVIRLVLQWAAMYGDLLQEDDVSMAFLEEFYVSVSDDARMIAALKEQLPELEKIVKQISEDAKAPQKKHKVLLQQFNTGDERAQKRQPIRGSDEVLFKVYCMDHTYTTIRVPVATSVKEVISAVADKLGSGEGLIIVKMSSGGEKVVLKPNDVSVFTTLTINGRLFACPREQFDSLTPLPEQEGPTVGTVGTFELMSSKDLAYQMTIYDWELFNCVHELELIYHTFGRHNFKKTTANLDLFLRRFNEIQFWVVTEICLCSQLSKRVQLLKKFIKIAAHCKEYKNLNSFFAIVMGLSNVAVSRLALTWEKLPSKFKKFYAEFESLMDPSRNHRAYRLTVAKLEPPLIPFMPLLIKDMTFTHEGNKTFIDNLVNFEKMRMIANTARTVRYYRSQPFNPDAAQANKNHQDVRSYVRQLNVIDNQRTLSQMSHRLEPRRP

[17] = molecular target: Rap guanine nucleotide exchange factor 4 (Homo sapiens) (UniProt Q8WZA2); assay: Confirmatory qHTS for antagonist of cAMP-regulated guanine nucleotide exchange factor 4 (EPAC2) (AID 1645885); further: nearly all actives have a fitted effect of over 25% in size

**Q.** For `O=C1CC2OCC=C3CN4CCC56c7ccccc7N1C5C2C3CC46` (stereo unspecified), which Potency [1] is on record?
**A.** inactive

**Q.** What does the source list for `CC1O[C@@H](O[C@@H]2C(O)C[C@H](O[C@@H]3C(O)C[C@@H](OC4CC[C@@]5(C)C6CC[C@]7(C)C(C8=CC(=O)OC8)CC[C@@]7(O)C6CC[C@@H]5C4)OC3C)OC2C)CC(O)[C@H]1O` (stereo partly specified)?
**A.** activity change, negative = inhibition ([2]; at 57.5 µM (top of the series)): 3.23% (inactive); max response ([2]; measured here: cell count channel max response): 20.2%; max response ([2]; measured here: lipid channel max response): 25.7%; Potency (Furin (Homo sapiens)): inactive; outcome [3]: inactive

**Q.** For `CC(C)=CCCC1(C)C=Cc2c(O)c3c(c(CC=C(C)C)c2O1)OC12C(=CC4CC1C(C)(C)OC2(C/C=C(/C)C(=O)O)C4O)C3=O` (stereo unspecified), which Potency [4] is on record?
**A.** 20 µM (active)

**Q.** And the Potency [5]?
**A.** inactive

**Q.** What about the Potency [6] of the same molecule?
**A.** inactive

**Q.** And the outcome [7]?
**A.** inactive

**Q.** What about the Potency [8] of the same molecule?
**A.** 35.5 µM (active)

**Q.** And the Potency (Furin (Homo sapiens))?
**A.** inactive

**Q.** What about the Potency [9] of the same molecule?
**A.** 17.1 µM (active)

**Q.** What about the Potency [10] of the same molecule?
**A.** 2.78 µM (active)

**Q.** What about the Potency [11] of the same molecule?
**A.** 126 µM (active)

**Q.** And the Potency [12]?
**A.** 18.6 µM (active)

**Q.** What about the Potency [13] of the same molecule?
**A.** inactive

**Q.** What about the Potency [14] of the same molecule?
**A.** 28 µM (active)

**Q.** And the outcome [15]?
**A.** inactive

**Q.** What about the outcome [16] of the same molecule?
**A.** inactive

**Q.** What about the Potency [17] of the same molecule?
**A.** inactive
